Data on 39 compounds can be found in PubChem BioAssay AID720690 (Broad Institute, 2013).

Entries with a potency or affinity are not part of this list. Active and inactive are the calls of the source.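 How the source made its calls: active means every repeat run showing a signal drop whose fitted half-maximal concentration is at most twice the top tested concentration; inconclusive means repeat runs disagree, or flat partial drop, or poor fit; inactive means the rest.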

A short description of the experiment: general mammalian cell viability loss – activator set, cherry-pick, cytotoxicity control for miR-122 modulator project, dose response (AID 720690). Conditions: HEK293T viability, CellTiter-Glo luminescence, 48 h; series mostly up to 26 µM. Background: Cellular ATP, detected with luciferase, serves as a proxy for viable cell number.
`COC(=O)c1nn(-c2ccccc2)c(Sc2ccc(Cl)cc2)c1/C=N/O`: the outcome was inactive.

Consider `COc1cccc(CNC(=O)C[C@H]2CC[C@@H]3[C@@H](COc4ccc(NC(C)=O)cc4C(=O)N3C)O2)c1`, for which the outcome was inactive.

On to `COc1ccc(C#Cc2ccc3c(c2)O[C@@H](CN(C)C(=O)CN2CCOCC2)[C@@H](C)CN([C@H](C)CO)S3(=O)=O)cc1`, for which the result was inactive.

As for `CNC(=O)C[C@@H]1CC[C@@H]2[C@@H](COc3ccc(NC(=O)c4cccc(OC)c4)cc3C(=O)N2C)O1`, the call was inactive.

For the compound `O=C(C1CCCC1)N1C[C@H]2[C@@H](c3ccccc31)[C@H](CO)N2C(=O)Nc1cccc(F)c1`, the compound was called inactive.

Turning to `C/C=C/c1ccc([C@H]2[C@@H](CO)N(C(=O)C3CC3)[C@H]2CN(C)C(=O)CC2CC2)cc1`, the result was inactive.

Take `CN(C)CCCNC(=O)C[C@H]1CC[C@H]2[C@H](COc3ccc(NS(C)(=O)=O)cc3C(=O)N2C)O1`: the compound was classed as inactive.

For the compound `CCC(=O)N1[C@H](CO)[C@@H](c2ccccc2)[C@@H]1CN(C(C)C)S(C)(=O)=O`, the result was inactive.

As to `COCC(=O)N(C[C@@H]1N[C@H](CO)[C@H]1c1ccc(C2=CCCC2)cc1)C(C)C`, the call was inactive.

With `CN1C(=O)c2cc(NC(=O)c3cccs3)ccc2OC[C@@H]2O[C@@H](CC(=O)O)CC[C@@H]21`, the outcome was inactive.

On to `CO[C@@H]1CN(C)C(=O)c2ccc(NS(=O)(=O)c3ccc(C)cc3)cc2OC[C@@H](C)N(C(=O)NC(C)C)C[C@H]1C`, for which the compound was classed as inactive.

Turning to `CC(=O)Nc1ccc2c(c1)C(=O)N(C)[C@H]1CC[C@H](CC(=O)Nc3ccccc3Cl)O[C@@H]1CO2`, the result was inactive.

With `CCC(=O)Nc1ccc2c(c1)C(=O)N(C)[C@@H]1CC[C@H](CC(=O)NCCN3CCCCC3)O[C@H]1CO2`, the compound was called inactive.

As to `CCNC(=O)C[C@@H]1CC[C@H]2[C@@H](COc3ccc(NC(=O)Nc4ccc(F)cc4)cc3C(=O)N2C)O1`, the result was inactive.

Take `C/C=C/c1ccc([C@H]2[C@@H](CO)N(Cc3ccccn3)[C@H]2CNC(C)=O)cc1`: the compound was called inactive.

`COc1cccc(C(=O)Nc2ccc3c(c2)C(=O)N(C)[C@@H]2CC[C@@H](CC(=O)NCc4ccc(F)cc4)O[C@@H]2CO3)c1`: the call was inactive.

With `Cc1nn(C)cc1NC(=O)C[C@@H]1CC[C@H]2[C@@H](COc3ccc(NC(=O)Nc4cccc(Cl)c4)cc3C(=O)N2C)O1`, the compound was called inactive.

Consider `CNC(=O)C[C@@H]1CC[C@@H]2[C@@H](COc3ccc(NC(=O)Nc4ccc(F)c(F)c4)cc3C(=O)N2C)O1`, for which the outcome was inactive.

As for `COCC(=O)N(C)C[C@H]1Oc2cc(C#Cc3cccnc3)ccc2S(=O)(=O)N([C@@H](C)CO)C[C@@H]1C`, the result was inactive.

`CCCCNC(=O)Nc1nnc(-c2ccc(OCC)cc2)o1`: the call was inactive.

Take `O=S(=O)(Nc1nccs1)c1ccc(NS(=O)(=O)c2cccs2)cc1`: the outcome was inactive.

In the case of `CCNC(=O)Nc1ccc2c(c1)C(=O)N(C)[C@H]1CC[C@H](CC(=O)NCCOC)O[C@@H]1CO2`, the compound was called inactive.

Regarding `CN1C(=O)c2cc(NS(=O)(=O)c3ccc(Cl)cc3)ccc2OC[C@H]2O[C@H](CC(=O)N3CCc4ccccc4C3)CC[C@@H]21`, the outcome was inactive.

With `CN1C(=O)c2cc(NC(=O)c3cccc(F)c3)ccc2OC[C@@H]2O[C@@H](CC(=O)NC3CCC3)CC[C@@H]21`, the compound was called inactive.

`C[C@@H]1CN([C@H](C)CO)C(=O)c2cc(NC(=O)Nc3ccc(C(F)(F)F)cc3)ccc2O[C@@H]1CN(C)CC1CCCCC1`: the compound was called inactive.

Turning to `COCC(=O)N(C)C[C@H]1Oc2cc(-c3ccccc3F)ccc2S(=O)(=O)N([C@@H](C)CO)C[C@@H]1C`, the outcome was inactive.

Turning to `CNC(=O)C[C@H]1CC[C@H]2[C@@H](COc3ccc(NC(=O)C4CC4)cc3C(=O)N2C)O1`, the compound was classed as inactive.

For the compound `CCCC(=O)Nc1ccc2c(c1)C(=O)N(C)[C@@H]1CC[C@H](CC(=O)N3CCc4ccccc4C3)O[C@H]1CO2`, the compound was classed as inactive.

`CN(C)CCNc1ncnc2c1sc1nc(N3CCOCC3)c3c(c12)CC(C)(C)SC3`: the compound was classed as inactive.

With `COc1ccc(C#Cc2ccc3c(c2)O[C@H](CN(C)C(=O)CN2CCOCC2)[C@H](C)CN([C@@H](C)CO)S3(=O)=O)cc1`, the outcome was inactive.

`CO[C@H]1CN(C)C(=O)c2cc(NC(=O)c3cccc(Oc4ccccc4)c3)ccc2OC[C@@H](C)NC[C@H]1C`: the result was inactive.

As for `CN1C(=O)c2cc(NC(=O)Nc3ccccc3Cl)ccc2OC[C@H]2O[C@H](CC(=O)O)CC[C@@H]21`, the result was inactive.

Take `CN1C(=O)c2cc(NC(=O)c3cccs3)ccc2OC[C@@H]2O[C@@H](CC(=O)NCCN3CCCCC3)CC[C@@H]21`: the compound was classed as inactive.

Take `COc1ccc(-c2nc(NC(=O)CSc3nnc(C)s3)ns2)cc1`: the compound was called inactive.

For the compound `CC(C)CC#Cc1ccc2c(c1)O[C@H](CN(C)C(=O)c1cnccn1)[C@H](C)CN([C@@H](C)CO)S2(=O)=O`, the call was inactive.

As to `CN1C(=O)c2cc(NC(=O)c3cccs3)ccc2OC[C@@H]2O[C@@H](CC(=O)O)CC[C@H]21`, the result was inactive.

As for `OC[C@H]1[C@@H](c2ccccc2)[C@H](CNCC2CCC2)N1CC1CC1`, the compound was classed as inactive.

Consider `CCS(=O)(=O)Nc1ccc2c(c1)C(=O)N(C)C[C@@H](OC)[C@H](C)CN(CC1CCCC1)[C@H](C)CO2`, for which the compound was called inactive.

For `C[C@@H]1CN([C@H](C)CO)S(=O)(=O)c2ccc(-c3ccc(C(=O)N(C)C)cc3)cc2O[C@@H]1CN(C)C(=O)C1CCC1`, the compound was classed as inactive.
